FadD28 FP inh: inhibitors of Mycobacterium tuberculosis FadD28 bisubstrate binding. FadD28 bisubstrate probe binding, fluorescence polarization. inhibition, % at 12.5 µM. 0.22% of 360,000 active; in the data active = inhibition above about 8.5%, passing the limit was not always enough
Rv3671c inh: Rv3671c (M. tuberculosis) protease inhibition; P9WHR9; inhibition, % at 5.96 µM; 0.048% of 320,000 active; AID 2606; in the data active = inhibition above about 38%;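 also: extracellular domain of Rv3671c used as enzyme; 0% = enzyme with DMSO and 100% = no enzyme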
TcdB GH inh: TcdB glycohydrolase inhibition. TcdB glycohydrolase enzymatic assay, plate reader. inhibition, % at 9.99 µM. 0.24% of 350,000 active. AID 652162; in the data active = inhibition above about 10%
RecA intein inh: Mtb RecA intein splicing inhibition; P9WHJ3; cell-free RecA intein splicing, fluorescence; inhibition, % (no concentration beside the values); 0.75% of 290,000 active; in the data active = inhibition above about 30%;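 also: 0% = vehicle wells and 100% = reference inhibitor control wells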
Mtb BioA inh: BioA (M. tuberculosis) enzyme inhibition. 0.096% of 360,000 active. purified M. tuberculosis BioA enzyme, plate reader. AID 602481. inhibition, % at 9.99 µM; in the data active = inhibition above about 40%
Mtb UGM inh: blocks M. tuberculosis UGM enzyme; purified UGM, fluorescence polarization probe displacement; AID 504406; 0.06% of 320,000 active; inhibition, % at 10 µM; P9WIQ1; in the data active = inhibition above about 10%, passing the limit was not always enough
GFP chromophore: counter-screen GFP chromophore formation inhibition; shares compounds with RecA intein inh; cell-free GFP chromophore formation, fluorescence; EC50, µM; 83% of 2,100 active; AID 434968; call rule not given here
Numbers without * were called inactive. This is a sample that favours compounds with a hit; in the whole collection about 0.9% have one here.

For COc1ccc2nc3c(nc2c1)CCCC3 the results were FadD28 FP inh -2, Rv3671c inh 2, TcdB GH inh 1, RecA intein inh 2, Mtb BioA inh 0 and Mtb UGM inh 3.
For C[C@H]1CN([C@@H](C)CO)C(=O)Cc2cc(NS(=O)(=O)c3ccccc3)ccc2O[C@@H]1CN(C)Cc1ccc2c(c1)OCO2 the results were TcdB GH inh 1 and Mtb BioA inh 3.
CC(C)C#Cc1cnc2c(c1)C(=O)N([C@@H](C)CO)C[C@@H](C)[C@@H](CN(C)C(=O)c1cnccn1)O2 was read as TcdB GH inh -1 and Mtb BioA inh 0.
`O=C1NC(=O)C(=Cc2cc3c(cc2[N+](=O)[O-])OCO3)C(=O)N1` gave FadD28 FP inh 0, Rv3671c inh -5, TcdB GH inh -2, RecA intein inh 39*, Mtb BioA inh -2, Mtb UGM inh 1 and GFP chromophore >38.
`COc1ccc(CNC(=O)C[C@H]2C=C[C@@H](NS(=O)(=O)c3cccc(OC)c3)[C@@H](CO)O2)cc1` gave TcdB GH inh 0.
`CCCCCc1cc(=O)oc2c(C(CCN3CCCC(C)C3)c3ccc4c(c3)OCO4)c(OC)cc(OC)c12` (stereo not given) gave FadD28 FP inh -9, Rv3671c inh -6, TcdB GH inh 1, RecA intein inh 35*, Mtb BioA inh -1, Mtb UGM inh -2 and GFP chromophore 20*.
Cc1[nH]n(-c2ccccc2)c(=O)c1/C=N\NC(=O)C1COc2ccccc2O1 (stereo not given) was read as FadD28 FP inh 1, Rv3671c inh -2, RecA intein inh 38*, Mtb UGM inh 3 and GFP chromophore >38.
C[C@@H]1CN([C@H](C)CO)S(=O)(=O)c2ccc(C3=CCCC3)cc2O[C@@H]1CN(C)C(=O)C1CCOCC1 was read as TcdB GH inh -2 and Mtb BioA inh -1.
Cc1ccc(Sc2ccc(NC(=O)CCl)cc2)c(C)c1 was read as Rv3671c inh -11, TcdB GH inh 0, RecA intein inh 90*, Mtb UGM inh 1 and GFP chromophore 8.1*.
O=c1cc(C23CC4CC(CC(C4)C2)C3)[nH][nH]1 was read as FadD28 FP inh -4, Rv3671c inh -1, TcdB GH inh 1, RecA intein inh 91*, Mtb BioA inh -1, Mtb UGM inh -2 and GFP chromophore 10*.
COc1cccc(/C=N/n2c(C3CCCCC3)n[nH]c2=S)c1O was read as FadD28 FP inh 15*, TcdB GH inh 2, RecA intein inh -2, Mtb BioA inh 0 and Mtb UGM inh 4.
CC(=O)N(C)C[C@@H]1Oc2cc(-c3ccc(F)cc3)ccc2S(=O)(=O)N([C@@H](C)CO)C[C@H]1C was read as TcdB GH inh 0 and Mtb BioA inh 3.
COc1ccc(C(N)c2nccc3cc(OC)c(OC)cc23)cc1OC (stereo not given) was read as FadD28 FP inh -1, Rv3671c inh -65, RecA intein inh 92*, Mtb BioA inh 4, Mtb UGM inh 0 and GFP chromophore >38.
Screening COC(=O)Cn1cc(/C=C2\C(=O)NC(=O)N(c3ccccc3)C2=O)c2ccccc21 returned FadD28 FP inh 5, Rv3671c inh -7, TcdB GH inh 0, RecA intein inh -3, Mtb BioA inh -5 and Mtb UGM inh 8.
For Fc1ccc(Sc2nc(-c3ccccc3)nnc2C(F)(F)F)cc1 the results were FadD28 FP inh -6, Rv3671c inh 1, RecA intein inh 71*, Mtb BioA inh 1, Mtb UGM inh -3 and GFP chromophore 0.89*.
Screening COc1cc(-c2[nH]nc3c2C(c2ccoc2)C(C#N)=C(N)O3)cc(OC)c1OC (stereo not given) returned FadD28 FP inh -1, Rv3671c inh -12, Mtb BioA inh -1 and Mtb UGM inh -2.
`O=C(CN1CCN(S(=O)(=O)c2ccc(Cl)cc2)CC1)Nc1ccc2c(c1)OCO2` gave FadD28 FP inh -2, Rv3671c inh -2, RecA intein inh 47*, Mtb BioA inh 3, Mtb UGM inh 1 and GFP chromophore >38.
Screening Cc1ccc(C2C(C#N)=C(N)Oc3n[nH]c(-c4cccs4)c32)cc1 (stereo not given) returned FadD28 FP inh 0, Rv3671c inh -33, RecA intein inh 66*, Mtb BioA inh -3, Mtb UGM inh -3 and GFP chromophore 7.6*.
CCCCCC[N+](C)(C)CCSSCC[N+](C)(C)CCCCCC was read as FadD28 FP inh 0, Rv3671c inh 4, TcdB GH inh 0, RecA intein inh -1, Mtb BioA inh -2 and Mtb UGM inh -1.
For CN1C(=O)c2cc(NC(=O)c3cccc(F)c3)ccc2OC[C@H]2O[C@@H](CC(=O)NCC3CCCCC3)CC[C@@H]21 the results were TcdB GH inh 0 and Mtb BioA inh 2.
Screening COc1cccc(-c2[nH]nc3c2C(c2ccsc2)C(C#N)=C(N)O3)c1 (stereo not given) returned FadD28 FP inh -4, Rv3671c inh -37, RecA intein inh 76*, Mtb BioA inh -1, Mtb UGM inh 0 and GFP chromophore 7.7*.
O=c1[nH]c(Sc2ccc([N+](=O)[O-])cc2[N+](=O)[O-])nc2ccccc12 was read as FadD28 FP inh -1, Rv3671c inh -7, TcdB GH inh 1, RecA intein inh 34*, Mtb BioA inh 8, Mtb UGM inh 1 and GFP chromophore 31*.
COc1ccc(Cc2nnc(SCc3nc4ccccc4c(=O)[nH]3)o2)cc1 was read as FadD28 FP inh -1, Rv3671c inh -3, TcdB GH inh 0, RecA intein inh 0, Mtb BioA inh -2 and Mtb UGM inh 3.
Screening Cc1cccc(N(Cc2cc(=O)[nH]c3ccccc23)C(=O)CCl)c1 returned FadD28 FP inh -2, Rv3671c inh -2, TcdB GH inh 1, RecA intein inh 41*, Mtb UGM inh -1 and GFP chromophore 8*.
`COc1ccc(/C=C/C(=O)c2ccccc2)cc1COc1ccc(F)cc1` gave FadD28 FP inh -5, Rv3671c inh -10, TcdB GH inh 1, RecA intein inh 41*, Mtb UGM inh 5 and GFP chromophore >38.
For O=C(NCc1ccccc1)c1nc(S(=O)(=O)Cc2ccccc2)ncc1Cl the results were FadD28 FP inh -1, Rv3671c inh -15, TcdB GH inh 4, RecA intein inh 77*, Mtb BioA inh 1, Mtb UGM inh -2 and GFP chromophore 17*.
Cc1ccc2c(c1Cl)NC(C(=O)O)C1CC(Sc3ccccc3[N+](=O)[O-])C(Cl)C21 (stereo not given) was read as FadD28 FP inh -11, Rv3671c inh 4 and Mtb UGM inh 1.
For COc1cccc(NC(=O)N[C@H]2C=C[C@H](CC(=O)Nc3ccccc3)O[C@H]2CO)c1 the results were TcdB GH inh -1.
Cc1nc(S/C(=C\c2ccc(OCc3ccccc3Cl)cc2)C(=O)O)n[nH]1 was read as FadD28 FP inh -1, Rv3671c inh -3, Mtb BioA inh -2 and Mtb UGM inh -1.

Screening data: PubChem BioAssay, several laboratories
